Rows were chosen to be rich in hits. Some 4.4% of all compounds tested hit in one or more screens of this group.
tim10-1 inh = tim10-1 yeast growth inhibition. S. cerevisiae tim10-1 ts strain growth, BacTiter-Glo, 24 h. inhibition, % at 20 µM. actives 2.2% (n = 330,000);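 active = inhibition of at least 40%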;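 also: mutant grown at 25 °C; 0% = DMSO wells with yeast and 100% = wells holding no yeast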
tim23-1 inh = tim23-1 yeast growth inhibition. actives 1.3% (n = 330,000). S. cerevisiae tim23-1 growth, BacTiter-Glo luminescence, 24 h. inhibition, % at 20 µM;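 active = growth inhibition of the mutant yeast at or above 50%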;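 also: temperature-sensitive mutant grown at 25 °C; plate controls were DMSO-treated mutant yeast for no effect and medium wells lacking yeast for full effect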
PfHsp90 yeast 2 = inhibits growth of yeast expressing Plasmodium falciparum Hsp90. actives 0.32% (n = 310,000). AID 504621. S. cerevisiae expressing PfHsp90, BacTiter-Glo ATP, 48 h; yeast lacking PDR1 and PDR3 efflux regulators. inhibition, % at 9.4 µM;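 active = every replicate shows inhibition above about 80%, whatever the replicate mean, limit read from the data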;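 also: 0% = DMSO neutral controls and 100% = 20 µM radicicol positive controls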
TIM10 inh = inhibits growth of TIM10 yeast strain; inhibition, % at 10 µM; S. cerevisiae TIM10 strain growth, BacTiter-Glo luminescence, 24 h; actives 1.4% (n = 330,000);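 active = inhibition of 40% or more at the single tested concentration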;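 also: wild-type TIM10 isogenic control strain grown at permissive 25 °C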
Mot1-301 SUMO = SUMOylation pathway inhibition by Mot1-301 growth rescue; S. cerevisiae Mot1-301 growth rescue, ATP luminescence, 38.5C; percent above DMSO median, 100 means doubled; growth rescue, % at 18.8 µM; actives 1% (n = 320,000);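 active = every valid replicate shows activation above 250% relative to neutral control wells; inactive = the rest, any valid replicate at or below 250%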;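 also: OY570 slx delta 5 strain wells were the positive control but not used for scaling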
Yeast Mot1 SUMO = yeast SUMO pathway inhibition in dose response; shares compounds with Mot1-301 SUMO; S. cerevisiae Mot1-301 galactose growth, ATP luminescence, 24 h; -100 = growth of slx-deleted rescue strain; growth activity, percent, % at 42 µM; 2,300 tested, under 10 active; AID 493004;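 active = Signal drops as the depositor expects, and the fitted half-maximal dose is no more than ten times the top valid tested dose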;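 also: more negative values mean stronger growth rescue toward the control strain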
The depositor's hits bear a star; . = no result given; + = active, no number; [ ] = dose if it differs, or a comment.

SMILES	tim10-1 inh	tim23-1 inh	PfHsp90 yeast 2	TIM10 inh	Mot1-301 SUMO	Yeast Mot1 SUMO
N#CCC(=O)N/N=C/c1ccc(OS(=O)(=O)c2ccccc2)cc1	31	6	-13	8	846*	-1
COC(C/C=C\C(=O)COCc1ccccc1)OC	37	18	.	20	0	.
N#Cc1cccc(NC(=O)CSc2n[nH]c(=O)[nH]c2=O)c1	-4	7	33	-10	652*	1
Cc1cc(C)c2nc(NNC(=O)c3cc(-c4cccs4)nc4ccccc34)sc2c1	37	42	-203	-12	298	.
O=S(=O)(Nc1cccc2cn[nH]c12)c1ccc(F)cc1	-1	1	14	5	790*	1
Cc1nc(SCC(=O)NCc2ccco2)c2c(C)c(C)sc2n1	15	15	-22	8	-4	.
CNC[C@H]1Oc2c(NS(=O)(=O)c3cccs3)cccc2C(=O)N([C@H](C)CO)C[C@@H]1C	-10	-9	0	-2	5	.
CC(C)=CCC/C(C)=C/CC/C(C)=C/COc1ccc2ccc(=O)oc2c1	0	10	7	-5	-3	.
O=C(CSc1nnc(-c2cccc(Br)c2)o1)N1CCNC1=O	-2	2	-11	-5	7	.
CCOc1ccc(NC(=O)CSc2nnc(Cc3csc(C)n3)o2)cc1	28	1	42	3	777*	0
CS(=O)(=O)c1ccc(Cl)c(C(=O)O)c1	-6	-8	4	-10	608*	0
CCOc1ccc(CCNC(=O)COC(=O)COc2ccc(C(C)=O)cc2)cc1OCC	-1	4	-10	2	+	-1
CCCSc1nnc(CN2CCOCC2)n1C	4	-2	6	8	.	.
C=CSc1sc(Cl)c(N(C)C)c1[N+](=O)[O-]	-4	8	-21	-8	411*	0
CC1CCN(CCCOc2ccc(OCc3ccccc3)cc2)CC1	1	-3	2	19	551*	0
O=C(/C=C\Nc1ccc2c(c1)OCO2)c1cccs1	22	48	-6	40	-2	.
CCOC(=O)c1csc(N/N=C2\CCc3ccccc32)n1	30	28	-20	19	-14	.
Nc1cc(C(=O)OCC(=O)N2CCOCC2)ccc1Cl	1	2	-13	-6	399*	0
Cc1cc2c(C)ccc(C)c2nc1SCC(=O)c1cccs1	22	18	-62	13	591*	-1
O=S(=O)(Nc1ccc(-c2nc3cccnc3s2)cc1)c1cc(F)ccc1F	24	18	-13	7	370*	-1
CC1=C(C(=O)N2CCOCC2)C(c2ccc(O)cc2)NC(=S)N1 (centres undefined)	10	10	20	2	583*	0
Cc1c(-c2ccccc2)n[nH]c1C(=O)NN	-3	8	21	-8	174	.
CCOc1c2ccc(C(=O)NCc3ccc4c(c3)OCO4)cc2nn1CC	3	25	33	2	3	.
CCc1nc(SCC(=O)Nc2ccc(F)cc2)c2c(=O)n(C)c(=O)n(C)c2n1	1	-2	18	-6	28	.
CNS(=O)(=O)c1cccc(C(=O)NCC2(N3CCCCC3)CCCCC2)c1	4	20	15	-2	402*	0
SMILES	tim10-1 inh	tim23-1 inh	PfHsp90 yeast 2	TIM10 inh	Mot1-301 SUMO	Yeast Mot1 SUMO
Cc1ccc(Sc2cnccc2C#N)cc1	27	31	-27	20	618*	2
CCOc1ccc(CCN2CN(C3CCCCC3)CNC2=S)cc1OCC	26	16	-8	3	431*	1
O=C(c1ccc(Br)cc1)c1cn[nH]c1-c1ccccc1O	23	20	1	13	11	.
COc1cccc(NC(=O)COC(=O)c2c(C)nn(-c3ccccc3)c2C)c1	7	38	22	21	19	.
CN(C)c1ccc(NS(=O)(=O)c2cccc(Cl)c2)cc1	31	9	13	5	733*	0
O=C(Nc1nnc(-c2ccco2)s1)C1CCCCC1	6	-1	20	-12	7	.
CCN1CCN(c2oc(-c3ccccc3)nc2S(=O)(=O)c2ccc(C)cc2)CC1	17	12	9	18	.	.
CSc1ccc(CN2CCN(S(=O)(=O)Cc3ccccc3)CC2)cc1	6	15	-4	-8	379*	-1
COc1ccc(C2=C(N)c3ccccc3C2=O)cc1	-30	31	38	20	457*	-2
Nc1ccc(N2CCN(c3ccc(F)cc3)CC2)cc1	5	-7	-19	13	903*	0
Cc1ccc(/C=C/C(=O)OCC(=O)N(CC(C)C)c2c(N)n(Cc3ccccc3)c(=O)[nH]c2=O)o1	1	5	2	-4	812*	0[21 µM]
CCOc1ccc(CCNC(=O)CSC(=S)N2CCCC2)cc1OCC	23	30	11	16	-12	.
Fc1ccc(Oc2nnnn2-c2ccccc2)cc1	10	4	25	3	-10	.
CC(=O)NNc1nc2ccccc2s1	5	4	-10	-3	0	.
Cc1ccc(-n2nnnc2SCC#N)cc1	1	-2	2	3	716*	0
FCCCOc1ccc(-c2nccc(-c3ccc(Cl)cc3)n2)cc1	12	-1	.	5	-1	.
COc1cc2c(cc1OC)C(c1ccccc1C)CC(=O)N2 (centres undefined)	-5	10	-28	0	732*	0
CCOc1ccccc1N(CC(=O)NCC1CCCO1)C(=O)CCC(=O)Nc1cc(C)on1 (centres undefined)	12	11	2	-15	-20	.
O=S(=O)(c1ccc2c(c1)CCN2)N1CCOCC1	-9	-13	16	5	10	.
Cc1ccc(C(=O)CCC(=O)OCC(=O)N2c3ccccc3NC(=O)C2(C)C)cc1	13	16	-11	8	.	.

From PubChem BioAssay
